CYP2C9 act = activators of human CYP2C9; P11712; recombinant CYP2C9, luciferin-H conversion, luminescence; stronger effect = higher value; factor 1 = untreated enzyme, 0 = blocked; activation factor at 5 µM; actives 1.4% (n = 96,000); AID 1024;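 active = activation factor of 2 or more for CYP2C9 at a 5 µM dose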;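 note: 0 = sulfaphenazole-blocked wells and 1 = vehicle-only wells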
Target sequence (P11712 whole entry, looked up): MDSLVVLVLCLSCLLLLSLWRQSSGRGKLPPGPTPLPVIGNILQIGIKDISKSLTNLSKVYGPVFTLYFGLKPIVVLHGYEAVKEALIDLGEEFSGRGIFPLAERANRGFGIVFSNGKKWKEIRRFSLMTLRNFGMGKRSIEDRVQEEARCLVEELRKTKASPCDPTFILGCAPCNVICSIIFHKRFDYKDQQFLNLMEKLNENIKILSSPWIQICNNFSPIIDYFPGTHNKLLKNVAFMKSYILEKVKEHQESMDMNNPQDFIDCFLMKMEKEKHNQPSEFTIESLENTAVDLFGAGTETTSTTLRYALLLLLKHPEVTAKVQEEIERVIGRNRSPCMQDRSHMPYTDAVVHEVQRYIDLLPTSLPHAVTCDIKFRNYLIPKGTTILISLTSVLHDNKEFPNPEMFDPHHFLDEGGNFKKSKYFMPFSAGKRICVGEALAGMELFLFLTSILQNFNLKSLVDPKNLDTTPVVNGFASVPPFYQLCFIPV
Cav32 inh = inhibitors of human Cav3.2 T-type calcium channel. B-score at 10 µM. actives 4% (n = 100,000). Cav3.2-expressing cells, Fluo-4 calcium fluorescence FDSS; stronger effect = lower value. AID 449739. O95180;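 active = single-dose well whose peak fluorescence ratio is a statistical outlier from its plate by either plate-standardised score or position-corrected B-score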
CYP2C19 activ = cytochrome P450 2C19 (human) activation. P33261. recombinant CYP2C19, luciferin-H EGE luminescence; stronger effect = higher value; 0 = fully inhibited enzyme, 1 = untreated enzyme. activation factor at 5 µM. 96,000 tested, under 10 active;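 active = activation factor of at least 2 at 5 µM in the primary screen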;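 note: 0 = wells with 2.5 mM tranylcypromine and 1 = vehicle-only wells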
CYP2C19 inhib = blocks human cytochrome P450 2C19 | P33261 | CYP2C19 Supersomes, luciferin-H EGE luminescence, 30 min | inhibition, % at 5 µM | actives 21% (n = 96,000) | AID 778;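 active = CYP2C19 inhibition above a set limit at 5 µM in the primary screen, cut at about 50% in these data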;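 note: plate controls were negative control wells for no effect and 2.5 mM tranylcypromine positive control for full effect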
CYP2C9 inhib = blocks human cytochrome P450 2C9; actives 20% (n = 96,000); CYP2C9 Supersomes, luciferin-H conversion, luminescence; AID 777; inhibition, % at 5 µM; P11712;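 active = blocking of liver enzyme CYP2C9 beyond about 50% at 5 µM, limit read from the data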
* = called active by the depositor; nt = no result given. Sampled rows, rich in hits. Any-hit rate of the full collection: about 27%.

SMILES | CYP2C9 act | Cav32 inh | CYP2C19 activ | CYP2C19 inhib | CYP2C9 inhib
O=C(c1ccc(CS(=O)(=O)c2ccc(Br)cc2)o1)N1CCN(c2ncccn2)CC1 | 0.2 | 0.622 | 0.4 | 56.1* | 80.9*
N#CCCn1c(Cl)nc2ccccc21 | 1 | 0.832 | 1 | 4.2 | -2.6
O=C(NCC1CCCO1)C1CC(c2ccccc2Cl)=NO1 (stereo not given) | 4.2* | 0.314 | 0.4 | 56.1* | -318.0
O=C(c1cccs1)[C@@H]1[C@@H]2C(=O)N(Cc3ccc4c(c3)OCO4)C(=O)[C@@H]2C2c3ccccc3C=CN21 (stereo not given in full) | 0.4 | nt | 0.7 | 30.1 | 63.9*
C=CCn1c(SCC(=O)NC2CCS(=O)(=O)C2)nc2scc(C3CC3)c2c1=O (stereo not given) | 0.3 | -0.0588 | 0.6 | 35.7 | 72.1*
O=C(O)CCSc1nnnn1-c1ccccc1 | 1.1 | 0.0218 | 1.1 | -14.3 | -13.5
COc1ccc(COC(=O)NNC(=O)c2ccc(OC)cc2)cc1 | nt | -0.00314 | nt | nt | nt
COC(=O)c1cc(S(=O)(=O)N2CCC(C)CC2)ccc1F | 0.7 | 0.414 | 0.1 | 88.0* | 32.8
Cc1ccc(C2=NOC(C)(c3nnc(-c4ccncc4)o3)C2)cc1 (stereo not given) | nt | 0.0093 | nt | nt | nt
CCN(CC)C(=O)CC(c1ccccc1)c1ccco1 (stereo not given) | 1 | 0.109 | 0.8 | 20.6 | 4.7
COc1cccc(-c2ccc(=O)n(CC(=O)NCCN3CCOCC3)n2)c1 | nt | -1.75 | nt | nt | nt
CCC(CC)NC(=O)COC(=O)c1cccc(C)c1O | 1.1 | -1.17 | 0.8 | 15.6 | -12.0
c1cc2c(cc1C1CCCN1)OCCCO2 (stereo not given) | 1 | 0.0782 | 1 | -0.4 | -1.9
CC1CCCC(NC(=O)c2ccc(CNc3c(N4CCCC4)c(=O)c3=O)cc2)C1C (stereo not given) | 1 | 0.899 | 1 | -0.2 | -0.7
CN(C)c1cccc(C(=O)Nc2ccc(N3CCOCC3)cc2)c1 | 1.8 | 0.0294 | 1 | 2.4 | -81.0
C=CCn1c(SCC(=O)NCc2ccco2)nnc1-c1ccc2ccccc2n1 | 0.4 | nt | 0.7 | 27.7 | 58.9*
CN1CCc2nc(SCc3ccc(Cl)cc3)c(C#N)c(-c3cccs3)c2C1 | nt | -2.06 | nt | nt | nt
Cc1cn(C(=O)c2ccccc2)c(=S)n1-c1ccc(Br)cc1 | nt | -2.24 | nt | nt | nt
CCn1c(SCC(=O)N2CCN(c3ccccc3)CC2)nnc1-c1ccoc1C | 0.8 | -1.74 | 0.8 | 20.9 | 20.1
Cc1sc(NC(=O)c2ccco2)c(C(c2cccnc2)N2CCCC2)c1C (stereo not given) | 0.5 | -0.818 | 0.7 | 33.1 | 53.4*
Cn1c(C(=O)N2CCCC(C(=O)N3CCN(C(=O)c4ccco4)CC3)C2)cc2sccc21 (stereo not given) | 0.8 | 1.7 | 0.9 | 9.6 | 24.9
O=c1[nH]c2ccccc2n1CCCSc1cnc2ccccc2n1 | 0.2 | -4.21 | 0.4 | 63.4* | 84.9*
COc1cccc(-c2cc(C(=O)NCCN3CCOCC3)no2)c1 | 0.9 | 0.267 | 1 | 3.7 | 7.9
CCOC(=O)C1CCCN(C(=O)Nc2ccccc2)C1 (stereo not given) | 0.9 | 0.789 | 0.6 | 43.3 | 5.9
O=C(NCc1cccnc1)/C(=C/c1ccc(-c2ccc(Cl)cc2)o1)S(=O)(=O)c1ccccc1 | 0.5 | -1.14 | 0.3 | 67.2* | 49.4
SMILES | CYP2C9 act | Cav32 inh | CYP2C19 activ | CYP2C19 inhib | CYP2C9 inhib
Cc1ccc2c(CC(=O)Nc3nc(C)cs3)coc2c1 | 0.8 | -6.8* | 0.8 | 24.1 | 23.0
COc1ccc(NC(=O)CC2CCCCC2)cc1OC | 0.8 | 0.273 | 0.1 | 93.6* | 23.4
CCS(=O)(=O)Nc1cccc(C2=NN(S(=O)(=O)c3ccccc3)C(c3cccs3)C2)c1 (stereo not given) | 0.3 | -3.39 | 0.5 | 50.2* | 66.9*
Cc1csc(NC(=O)CSc2nc(C)cs2)n1 | 0.9 | 0.167 | 0.4 | 57.8* | 13.5
Cc1cc(C)cc(N(CC(=O)N2CCC(C)CC2)S(C)(=O)=O)c1 | 2.2* | 0.0223 | 0.9 | 13.2 | -123.3
Cc1ccc(S(=O)(=O)N(C)CC(=O)Nc2nc3ccccc3s2)cc1 | 1 | -0.993 | 0.8 | 16.1 | 2.2
CCc1nnc(NC(=O)C2CCCN2S(=O)(=O)c2ccc(C)cc2)s1 (stereo not given) | 0.4 | 1.18 | 0.8 | 22.6 | 64.7*
CC1(C)CC(=O)c2c(O)cc(OCc3ccc(Br)cc3)cc2O1 | 0.2 | -1.01 | 0.4 | 61.4* | 85.0*
COC(=O)c1ccc(C(=O)OC)c(NC(=O)N2c3ccccc3Sc3ccccc32)c1 | 0.5 | -3.14 | 0.9 | 12.4 | 50.6*
COCCN(C(=O)CSc1nnc(Nc2ccccc2F)s1)c1c(N)n(Cc2ccccc2)c(=O)[nH]c1=O | 0.4 | 0.251 | 0.7 | 31.9 | 62.2*
CC(C)C1O/C(=N/C(=O)Nc2ccc(Cl)c(Cl)c2)NC1=O (stereo not given) | 0.9 | -5* | 0.9 | 7.1 | 6.8
COc1ccc(Cn2nnnc2CN2CCc3ccccc3C2)cc1 | 0.4 | -1.69 | 0.1 | 87.9* | 64.4*
Cn1c(NC(=O)c2cc(-c3ccc4c(c3)OCO4)nc3ccccc23)cc(=O)n(C)c1=O | 0.3 | nt | 0.7 | 29.7 | 73.1*
CC1CC(C)CN(CC(C)(C)NS(=O)(=O)c2ccccc2)C1 (stereo not given) | 0.5 | -0.0363 | 0.2 | 79.4* | 47.5
O=C(/C=C/c1ccccc1)N/C(=C\c1ccco1)C(=O)NCCO | nt | 1.24 | nt | nt | nt
Cc1ccc(Sc2cc(Cl)nc(N)n2)cc1 | 1 | 0.191 | 1 | 4.0 | 3.8
O=C(NCc1cccc(C(F)(F)F)c1)C1CC(c2c(Cl)cccc2Cl)=NO1 (stereo not given) | 0.6 | -2.19 | 0.2 | 78.3* | 43.1
CCOC(=O)Nc1sc(NS(=O)(=O)c2ccccc2)nc1C | 0.2 | 0.377 | 1 | -0.3 | 81.4*
O=C(O)C1CC(=O)N(c2ccc3c(c2)OCCO3)C1 (stereo not given) | 1.1 | 0.0311 | 1.2 | -20.5 | -11.9
Cn1cnc([N+](=O)[O-])c1Sc1ncccc1N | 0.9 | 0.0327 | 1 | 1.1 | 5.7
O=C(Cn1cnc2ccccc2c1=O)c1ccccc1 | nt | 0.766 | nt | nt | nt
O=C(Cc1cccs1)Nc1cccc(C(=O)Nc2ccco2)c1 | 0.2 | 0.178 | 0.5 | 51.2* | 78.2*
CCOC(=O)CN1C(=O)C(O)(C2CCc3ccccc3C2=O)c2ccccc21 (stereo not given) | 0.8 | -1.75 | 0.3 | 73.1* | 15.2
C=C1C(=O)O[C@@H]2[C@H]1[C@@H](OC(=O)/C(C)=C/C)C/C(C)=C\C(=O)/C=C(\C)[C@@H]2O | nt | -1.07 | nt | nt | nt
COc1ccccc1-n1cnnc1SCC(=O)c1cc(C)n(Cc2cccs2)c1C | 0.1 | -2.71 | 0 | 97.8* | 88.8*
SMILES | CYP2C9 act | Cav32 inh | CYP2C19 activ | CYP2C19 inhib | CYP2C9 inhib
c1ccc(CN2CCN(c3nc(NCc4ccco4)c4ccccc4n3)CC2)cc1 | 0.3 | -2.44 | 0.5 | 51.4* | 66.1*
CCOC(=O)C1CCN(Cc2oc(CO)cc(=O)c2O)CC1 | 1 | nt | 0.9 | 13.5 | 4.7
O=S(=O)(Cc1ccccc1Cl)Nc1ccccn1 | 0.9 | 0.981 | 0.8 | 17.9 | 8.8
O=c1oc2c(CN3CCOCC3)c(O)ccc2c2c1CCCC2 | 2* | 1.06 | 1 | 3.9 | -104.1
CCCC(c1nnnn1C(C)(C)CC)N(Cc1ccco1)Cc1cc2ccc(OC)cc2[nH]c1=O (stereo not given) | 0.6 | -3.85 | 0.7 | 29.1 | 40.6
CCN(CC)C(=O)c1sc(NC(=O)c2ccoc2C)c(C(=O)OC)c1C | 0.7 | -0.56 | 0.9 | 14.4 | 31.3
COc1ccc(C(=O)COC(=O)CCn2nnc(-c3cccs3)n2)cc1 | 1.1 | nt | 1 | 0.7 | -5.7
